Assay outcomes: PubChem, National Center for Advancing Translational Sciences (NCATS)
Giardia FBPA inh: inhibitors of Giardia lamblia fructose-1,6-bisphosphate aldolase; purified Giardia FBPA; AID 2451; Potency, µM (series often up to 59.6 µM), without a hit: top-dose activity, negative = inhibition, most hits filed as inhibitors; 0.71% of 290,000 active; A8B2U2; further: potency means the concentration at half of the fitted maximal effect; on the % scale 0 is the no-effect control and ±100 the full control effect; nearly all actives have a fitted effect of over 55% in size
Target sequence (A8B2U2 whole entry, looked up): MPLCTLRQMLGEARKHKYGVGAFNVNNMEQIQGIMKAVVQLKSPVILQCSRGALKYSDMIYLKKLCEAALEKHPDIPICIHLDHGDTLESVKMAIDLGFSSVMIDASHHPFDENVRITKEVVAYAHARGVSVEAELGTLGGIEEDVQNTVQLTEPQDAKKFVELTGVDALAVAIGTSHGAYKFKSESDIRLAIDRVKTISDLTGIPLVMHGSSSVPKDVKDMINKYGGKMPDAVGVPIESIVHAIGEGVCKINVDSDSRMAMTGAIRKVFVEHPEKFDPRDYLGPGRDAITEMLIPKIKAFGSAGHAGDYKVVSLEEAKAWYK
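Giardia FBPA (40 nM reagent) was preincubated 10 min at RT with compound (up to 57.5 uM final), then substrate plus GAPDH/TPI/NAD/arsenate coupling system with diaphorase/resazurin was added; resorufin fluorescence (525/598 nm) was read after 20 min.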
LmPK inhibitor: LmPK (Leishmania mexicana) enzyme inhibition; Q27686; 0.37% of 290,000 active; Potency, µM (highest dose often 57.5 µM), inactives show at the highest dose activity change, negative = inhibition, usual class: inhibitors; AID 1721; purified LmPK, Kinase-Glo ATP luminescence, 1 h; further: potency means the concentration at half of the fitted maximal effect; on the % scale 0 is the no-effect control and ±100 the full control effect
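Purified LmPK (0.1 nM) with 0.5 mM PEP and 0.1 mM ADP in imidazole buffer pH 7.2 with MgCl2/KCl, 1 h at room temperature. ATP formed was read by luciferase luminescence and normalized to no-enzyme and uninhibited controls.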
Cycloheximide cs: affects cycloheximide protein synthesis inhibition readout, counter-screen; cell reporter, cycloheximide protein synthesis inhibition counterscreen; max response, %; 12% of 300,000 active; in the data active means max response mostly above about 13%, no sharp cut-off; inactive means mostly below about 14%; further: read at 38.3 µM for the half of the compounds with a filed dose; 0% is about no effect
Shiga inhibitor: inhibitors of Shiga toxin in Vero cells | Vero cells, Shiga toxin protein synthesis inhibition reporter | inhibition, % at 38.7 µM | AID 2315 | 9.2% of 290,000 active; in the data active means inhibition mostly above about 28%, no sharp cut-off; inactive means mostly below about 43%; further: 0% is about no effect
NS1 function inh: blocks influenza NS1 protein function; Potency, µM (doses to about 46.1 µM), for inactives: at the top dose activity, positive = more growth; 0.4% of 270,000 active; AID 2326; calls by dose curve; further: potency means the concentration at half of the fitted maximal effect; actives are rising curves; nearly all actives have a fitted effect of over 50% in size
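S. cerevisiae expressing influenza A NS1, grown in glucose, washed, then diluted 1:100 into pH 6.0 -URA galactose medium with 23 nl compound. Growth recovery read as OD600; NS1-free strain serves as control.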
* marks the source's active call; other numbers are inactive results. Compounds with a hit are over-represented: about 14% of the library has one in this group of screens. Unless noted, the call rests on the fitted dose curve; in most records, active means well fitted curve in the direction sought with a large enough effect; inconclusive means small, poorly fitted or top-dose-only effect, or another doubt; inactive means no such curve, though single readings can be large; an effect the other way counts as inactive or inconclusive.

What do the screens show for `Cc1ccc(/C(N)=N/OC(=O)c2cccc(Cn3cc(C(F)(F)F)ccc3=O)c2)cc1`?
Giardia FBPA inh: 0%; LmPK inhibitor: 2%; Cycloheximide cs: 3; Shiga inhibitor: 12; NS1 function inh: 5%

How did C=C[C@@]1(C)CC(=O)[C@@]2(O)[C@@]3(C)[C@@H](O)CCC(C)(C)[C@@H]3[C@H](O)[C@H](OC(C)=O)[C@@]2(C)O1 do in these assays?
Giardia FBPA inh: 8%

What do the screens show for `CC(=O)Nc1cccc(-c2csc(Nc3ncccn3)n2)c1`?
Giardia FBPA inh: 0%; LmPK inhibitor: -2%; Cycloheximide cs: 43*; Shiga inhibitor: 91*; NS1 function inh: 8%

Results for Cc1csc(NC(=O)c2cccc(C)c2C)n1 ?
Giardia FBPA inh: -3%; LmPK inhibitor: -5%; Cycloheximide cs: 38*; Shiga inhibitor: 55; NS1 function inh: -31%

How did O=C1CNC(=S)N1CCOc1ccccc1 do in these assays?
Giardia FBPA inh: 5%; LmPK inhibitor: 3%; Cycloheximide cs: 8; Shiga inhibitor: -10; NS1 function inh: 9%

How did CCC1=C(OC(=O)N(CC)CC)N2C(=O)OC(=NCCOC)[C@]2(C)[C@H]2C1=CC[C@H]1C(=O)N(C)C(=O)[C@H]12 do in these assays?
Giardia FBPA inh: 0%

Results for CCC(C(=O)N1CCOCC1)n1nc(C)c2sc3ccccc3c2c1=O (stereo unspecified) ?
Giardia FBPA inh: 8%; LmPK inhibitor: -5%; Cycloheximide cs: -6; Shiga inhibitor: -10; NS1 function inh: 16%

How did CN(C)/C=N/c1sc2c(c1C#N)CCCC2 do in these assays?
Giardia FBPA inh: inconclusive; LmPK inhibitor: 8%; Cycloheximide cs: 35*; Shiga inhibitor: 116*; NS1 function inh: -2%

What do the screens show for `O=C(CS(=O)(=O)Cc1ccccc1)N1CCc2ccccc21`?
Giardia FBPA inh: 7%; LmPK inhibitor: 7%; Cycloheximide cs: 33*; Shiga inhibitor: 15; NS1 function inh: 9%

Results for CSC1=NSC2=NC(=O)/C(=C\c3cccs3)C(=N)N12 ?
Giardia FBPA inh: -1%; LmPK inhibitor: inconclusive; Cycloheximide cs: 42*; Shiga inhibitor: 42*; NS1 function inh: -25%

Results for CC(C)(C)c1ccc(OCC(=O)N2CCCCCC2)c(Br)c1 ?
Giardia FBPA inh: -4%; LmPK inhibitor: 0%; Cycloheximide cs: 43*; Shiga inhibitor: 120*; NS1 function inh: -42%

Results for COC(=O)c1ccccc1NC(=S)NC(=O)c1ccc2c(c1)OCO2 ?
LmPK inhibitor: 6%; Cycloheximide cs: 11; Shiga inhibitor: 3; NS1 function inh: -17%

How did COc1ccc(C(=O)Nn2c(SCC(=O)NC3CCCC3)nc3ccccc3c2=O)cc1 do in these assays?
Giardia FBPA inh: 22%; LmPK inhibitor: -3%; Cycloheximide cs: 69*; Shiga inhibitor: 46; NS1 function inh: 18%

Results for c1ccc2c(-c3nc(-c4ccncc4)no3)cccc2c1 ?
Giardia FBPA inh: 1%; LmPK inhibitor: -2%; Cycloheximide cs: 21*; Shiga inhibitor: 63*; NS1 function inh: -22%

What do the screens show for `CCOc1cc2[nH]c(=S)n(CCCC(=O)NCc3ccccn3)c(=O)c2cc1OCC`?
LmPK inhibitor: -11%; Cycloheximide cs: -3; Shiga inhibitor: -12; NS1 function inh: 6%

Results for Cc1ccc(/C=C2\SC(=S)N(CCCC(=O)Nc3ccc(O)cc3)C2=O)cc1 ?
Giardia FBPA inh: 4%; LmPK inhibitor: -2%; Cycloheximide cs: 18*; Shiga inhibitor: 39*; NS1 function inh: -2%

How did O=C(c1cnccn1)N1CCC2(CC1)CCN(c1ccncc1)CC2 do in these assays?
Giardia FBPA inh: -1%

What do the screens show for `O=C(Nc1ccccc1C(=O)NC1CCCCC1)c1ccco1`?
Giardia FBPA inh: 2%; LmPK inhibitor: 1%; Cycloheximide cs: -3; Shiga inhibitor: -4; NS1 function inh: 9%

Results for COc1cc(/C=N/NC(=O)c2csc3c2CCCC3)cc(OC)c1O ?
Giardia FBPA inh: -8%; LmPK inhibitor: -4%; Cycloheximide cs: -3; Shiga inhibitor: 17*; NS1 function inh: -24%

How did CC(C)c1nnc(NC(=O)CSc2ccccc2)s1 do in these assays?
Giardia FBPA inh: -5%; LmPK inhibitor: 4%; Cycloheximide cs: 34*; Shiga inhibitor: 18; NS1 function inh: 5%

Results for O=C(O)[C@@H]1[C@@H](C(=O)NCc2cccnc2)[C@@H]2C=C[C@@H]1O2 ?
NS1 function inh: 1%

How did Cc1ccc2c(c1)sc1ncc(NC(=O)c3ccc(F)cc3)c(=O)n12 do in these assays?
Giardia FBPA inh: 2%; LmPK inhibitor: 0%; Cycloheximide cs: 12; Shiga inhibitor: 39

What do the screens show for `COc1ccc(/C=C2\SC(=O)N(CC(=O)NCCCn3ccnc3)C2=O)cc1`?
Giardia FBPA inh: 16%; LmPK inhibitor: 3%; Cycloheximide cs: 65*; Shiga inhibitor: 19*; NS1 function inh: -5%

Results for COc1ccc(OCCn2nnc(-c3ccc(Cl)cc3)n2)cc1 ?
Giardia FBPA inh: 3%; LmPK inhibitor: -1%; Cycloheximide cs: 2; Shiga inhibitor: -9; NS1 function inh: -3%

How did Cc1ccc(C(=O)N2CCN(c3cccc(Cl)c3)CC2)cc1C do in these assays?
Giardia FBPA inh: 0%; LmPK inhibitor: 3%; Cycloheximide cs: 17; Shiga inhibitor: -2; NS1 function inh: -78%

Results for NC(=O)c1ccccc1NC(=O)COc1ccc2c(c1)OCO2 ?
Giardia FBPA inh: -5%; LmPK inhibitor: 1%; Cycloheximide cs: 29*; Shiga inhibitor: 85*; NS1 function inh: -3%

Results for CCC(Oc1ccccc1)C(=O)NC1CCCCCC1 (stereo unspecified) ?
Giardia FBPA inh: 3%; LmPK inhibitor: 0%; Cycloheximide cs: -1; Shiga inhibitor: -7; NS1 function inh: -6%

How did CCC(=O)NCCc1nc2cc(NC(=O)c3cccc([N+](=O)[O-])c3)ccc2n1C do in these assays?
Giardia FBPA inh: 2%; LmPK inhibitor: 4%; Cycloheximide cs: 17; Shiga inhibitor: 37; NS1 function inh: 2%

Results for Oc1ccc(-c2nnc(SCc3ccccc3)o2)cc1 ?
Giardia FBPA inh: 7%; LmPK inhibitor: -8%; Cycloheximide cs: 46*; Shiga inhibitor: 61*; NS1 function inh: -51%

What do the screens show for `CN(C)c1ccnc(Oc2ccc(C(C)(C)C)cc2)c1C#N`?
Giardia FBPA inh: -1%; LmPK inhibitor: 0%; Cycloheximide cs: 37*; Shiga inhibitor: 73*; NS1 function inh: -9%

How did CCOC(=O)c1ccc(NC(=S)NNC(=O)COC)cc1 do in these assays?
Giardia FBPA inh: inconclusive; LmPK inhibitor: -5%; Cycloheximide cs: -1; Shiga inhibitor: -7; NS1 function inh: 7%

What do the screens show for `Cc1ccc(C2=NN(C(=S)Nc3ccccc3)C(c3ccco3)C2)cc1` (stereo unspecified)?
Giardia FBPA inh: -6%; LmPK inhibitor: 2%; Cycloheximide cs: 39*; Shiga inhibitor: 71*; NS1 function inh: inconclusive

How did CCOC(=O)c1sc(NC(C)=O)nc1C do in these assays?
Giardia FBPA inh: -1%; LmPK inhibitor: 4%; Cycloheximide cs: -1; Shiga inhibitor: -14; NS1 function inh: -4%

Results for Cc1ccc(S(=O)(=O)c2ccccc2)cc1S ?
Giardia FBPA inh: -4%; LmPK inhibitor: 14µM*; Cycloheximide cs: 9; Shiga inhibitor: -6
